Test [1] is described as follows: A CellTox Green Cytotoxicity Assay to monitor cytotoxicity in HepG2 cells - 16 hour (AID 1224876). Also: nearly all actives have a fitted effect of over 45% in size. In outline:
(§1)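 Using 1536-well format, dye-containing HepG2 suspension was seeded, allowed 5 h at 37 C/5% CO2, dosed by pintool with compounds, positive and negative controls, and imaged for fluorescence across 40 h.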

A short description of test [2]: qHTS RealTime-Glo MT Cell Viability Assay in HepG2 cells - 32 hour (AID 1224877). Also: nearly all actives have a fitted effect of over 55% in size. The gist of the method: (§2)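 Luminescence read-out: viable HepG2 cells reduce a prosubstrate to a NanoLuc substrate, giving a signal proportional to live cell number. Reads taken at 0, 8, 16, 24, 32 and 40 h of compound exposure at 37 C.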
In general terms: In qHTS, concentration-response curves come from the screen itself.

Test [3] in a line: A CellTox Green Cytotoxicity Assay to monitor cytotoxicity in HepG2 cells - 24 hour (AID 1224878). Also: nearly all actives have a fitted effect of over 45% in size. In outline:
as §1

Test [4] is described as follows: A CellTox Green Cytotoxicity Assay to monitor cytotoxicity in HepG2 cells - 40 hour (AID 1224879). Also: nearly all actives have a fitted effect of over 40% in size. In outline: as §1
A short description of test [5]: qHTS RealTime-Glo MT Cell Viability Assay in HEK293 cells - 0 hour (AID 1224880). Also: top concentration of the series differs between compounds; nearly all actives have a fitted effect of over 45% in size. The gist of the method: (§3)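 Viable HEK293 cells reduce a cell-permeant prosubstrate; the product diffuses out and is consumed by NanoLuc in the medium to give light. Compounds went in after a 5 h incubation and plates were read over the treatment course.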
The nature of test [6]: A CellTox Green Cytotoxicity Assay to monitor cytotoxicity in HEK293 cells - 32 hour (AID 1224881). Also: nearly all actives have a fitted effect of over 40% in size. In outline:
(§4)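 Fluorescence intensity, read at 0, 8, 16, 24, 32 and 40 h of compound treatment, reflected dye binding to DNA of dead HEK293 cells; compounds (23 nL, DMSO) were added 5 h after plating cells with reagent.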

Test [7] can be described thus: A CellTox Green Cytotoxicity Assay to monitor cytotoxicity in HepG2 cells - 32 hour (AID 1224883). Also: nearly all actives have a fitted effect of over 50% in size. The gist of the method:
as §1

Test [8] can be described thus: A CellTox Green Cytotoxicity Assay to monitor cytotoxicity in HEK293 cells - 8 hour (AID 1224884). Also: nearly all actives have a fitted effect of over 35% in size. In outline: as §4
Test [9] can be described thus: qHTS RealTime-Glo MT Cell Viability Assay in HepG2 cells - 16 hour (AID 1224885). Also: nearly all actives have a fitted effect of over 50% in size. The gist of the method:
as §2

Test [10] is described as follows: qHTS RealTime-Glo MT Cell Viability Assay in HEK293 cells - 24 hour (AID 1224886). Also: nearly all actives have a fitted effect of over 50% in size. Also: potency is read from the fitted curve at half-maximal effect. The gist of the method:
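Nonlytic real-time viability readout: viable cells convert prosubstrate to NanoLuc substrate, giving luminescence proportional to live cell number. HEK293, 600 cells/well, compound added after 5 h, continuous culture at 37 C.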

The nature of test [11]: qHTS RealTime-Glo MT Cell Viability Assay in HEK293 cells - 8 hour (AID 1224887). Also: nearly all actives have a fitted effect of over 50% in size. Also: potency is read from the fitted curve at half-maximal effect. The gist of the method:
as §3

A short description of test [12]: A CellTox Green Cytotoxicity Assay to monitor cytotoxicity in HEK293 cells - 16 hour (AID 1224888). Also: nearly all actives have a fitted effect of over 35% in size. In outline: as §4
The nature of test [13]: qHTS RealTime-Glo MT Cell Viability Assay in HepG2 cells - 0 hour (AID 1224889). Also: nearly all actives have a fitted effect of over 50% in size. The gist of the method: as §2
Test [14] is described as follows: A CellTox Green Cytotoxicity Assay to monitor cytotoxicity in HepG2 cells - 8 hour (AID 1224890). Also: nearly all actives have a fitted effect of over 45% in size. In outline: as §1
Test [15] can be described thus: qHTS assay to identify small molecule antagonists of the estrogen receptor alpha (ER-alpha) signaling pathway using the BG1 cell line in the presence of 0.1 nM 17-beta-estradiol - cell viability counter screen (AID 1259241). Also: nearly all actives have a fitted effect of over 40% in size. The gist of the method:
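VM7Luc4E2 cells (endogenous ER-alpha, 4×ERE-luciferase), hormone-starved 5 days in charcoal-stripped FBS, were treated with compounds plus 0.1 nM 17beta-estradiol for 22 hr at 37C; viability read in same wells as CellTiter-Fluor live-cell protease fluorescence.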

The nature of test [16]: qHTS assay to identify small molecule antagonists of the androgen receptor (AR) signaling pathway using the MDA cell line in the presence of 0.5 nM R1881 - cell viability counter screen (AID 1259242). Also: nearly all actives have a fitted effect of over 45% in size. In outline: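 Viability of MDA-kb2 cells was multiplexed with the luciferase AR readout; after 16 hr with compounds and R1881 at 0.5 nM final, CellTiter-Fluor fluorescence was recorded.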

In test [17] the target is Estrogen receptor (Homo sapiens) (UniProt P03372). Nature of the test: qHTS assay to identify small molecule antagonists of the estrogen receptor alpha (ER-alpha) signaling pathway using the BG1 cell line in the presence of 0.1 nM 17-beta-estradiol (AID 1259244). Also: nearly all actives have a fitted effect of over 50% in size. In outline: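 Estradiol at 0.1 nM (final) stimulates the endogenous ER-alpha of VM7Luc4E2 cells carrying an ERE-driven luciferase; compounds are co-incubated 22 h at 37C and luciferase output quantified by luminescence.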
Sequence of Estrogen receptor (Homo sapiens) (P03372 whole entry, looked up): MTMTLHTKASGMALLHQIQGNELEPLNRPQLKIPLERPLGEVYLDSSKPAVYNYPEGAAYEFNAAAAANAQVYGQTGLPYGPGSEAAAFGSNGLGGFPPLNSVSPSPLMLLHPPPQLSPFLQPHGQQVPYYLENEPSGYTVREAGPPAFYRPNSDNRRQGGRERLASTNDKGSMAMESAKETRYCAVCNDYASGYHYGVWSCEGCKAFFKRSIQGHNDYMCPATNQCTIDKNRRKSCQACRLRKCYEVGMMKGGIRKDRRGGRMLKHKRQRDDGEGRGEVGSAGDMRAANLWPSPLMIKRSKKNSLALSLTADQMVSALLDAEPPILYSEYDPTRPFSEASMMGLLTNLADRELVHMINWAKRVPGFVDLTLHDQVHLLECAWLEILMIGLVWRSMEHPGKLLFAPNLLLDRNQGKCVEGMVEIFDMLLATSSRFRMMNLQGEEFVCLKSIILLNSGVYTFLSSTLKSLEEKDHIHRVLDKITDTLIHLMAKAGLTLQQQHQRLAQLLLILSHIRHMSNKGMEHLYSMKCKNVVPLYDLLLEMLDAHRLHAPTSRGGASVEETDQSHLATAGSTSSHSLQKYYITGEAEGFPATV

Test [18] in a line: A CellTox Green Cytotoxicity Assay to monitor cytotoxicity in HepG2 cells - 0 hour (AID 1224882). Also: nearly all actives have a fitted effect of over 35% in size. The gist of the method:
as §1

Test [19] is described as follows: qHTS assay to identify small molecule phospholipidosis (PLD) inducers (AID 1259344; active = well fitted curve in the direction sought with a large enough effect; an effect the other way counts as inactive or inconclusive). The gist of the method:
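Phospholipidosis is scored by imaging LipidTOX-stained pits in HepG2 cells exposed to compound for 24 h at 37 C; pit counts and integrated intensities per well and per cell serve as outputs.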

The target in test [20] is Androgen receptor (Homo sapiens) (UniProt P10275). The experiment in a line: qHTS assay to identify small molecule antagonists of the androgen receptor (AR) signaling pathway using the MDA cell line in the presence of 0.5 nM R1881 (AID 1259243). Also: nearly all actives have a fitted effect of over 50% in size. The gist of the method:
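Reporter cells cultured without CO2 receive test chemicals, then 0.5 nM R1881 final; after 16 hr at 37C, ONE-Glo is added and light output recorded.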

A number with no mark means an inactive call. Inconclusive results are not listed. Active and inactive are the calls of the source. Unless noted, calls follow the shape of the dose curve; as a rule, active = well fitted curve in the direction sought with a large enough effect in the repeat runs; inconclusive = weak or mixed curves; inactive = no such curve, though single readings can be large; an effect the other way counts as inactive or inconclusive.
% is scaled to controls: 0 for no effect and ±100 for the full control effect.

Sequence of Androgen receptor (Homo sapiens) (P10275 whole entry, looked up): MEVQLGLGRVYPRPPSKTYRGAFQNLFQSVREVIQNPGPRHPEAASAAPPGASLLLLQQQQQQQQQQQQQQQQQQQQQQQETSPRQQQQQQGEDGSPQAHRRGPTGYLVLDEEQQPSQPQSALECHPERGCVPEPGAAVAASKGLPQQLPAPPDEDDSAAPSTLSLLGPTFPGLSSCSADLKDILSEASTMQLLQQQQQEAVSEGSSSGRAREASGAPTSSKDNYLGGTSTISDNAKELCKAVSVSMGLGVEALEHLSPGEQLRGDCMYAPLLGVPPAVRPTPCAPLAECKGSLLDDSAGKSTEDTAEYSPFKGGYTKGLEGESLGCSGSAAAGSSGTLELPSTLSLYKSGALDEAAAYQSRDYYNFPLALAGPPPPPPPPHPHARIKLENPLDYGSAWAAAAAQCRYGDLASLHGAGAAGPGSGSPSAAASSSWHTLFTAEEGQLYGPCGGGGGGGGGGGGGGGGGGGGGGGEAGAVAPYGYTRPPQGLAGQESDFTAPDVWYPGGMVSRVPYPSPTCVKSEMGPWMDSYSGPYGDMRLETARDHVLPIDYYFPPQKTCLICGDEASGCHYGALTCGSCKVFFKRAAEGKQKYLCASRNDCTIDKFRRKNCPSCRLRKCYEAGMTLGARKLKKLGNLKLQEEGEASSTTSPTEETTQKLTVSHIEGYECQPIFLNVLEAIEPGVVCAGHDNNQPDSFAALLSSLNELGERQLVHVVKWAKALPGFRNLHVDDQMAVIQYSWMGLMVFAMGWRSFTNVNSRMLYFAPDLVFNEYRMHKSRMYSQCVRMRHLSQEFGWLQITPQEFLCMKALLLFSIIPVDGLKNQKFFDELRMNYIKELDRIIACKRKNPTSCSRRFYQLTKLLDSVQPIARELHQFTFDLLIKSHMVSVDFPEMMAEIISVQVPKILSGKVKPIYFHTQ

As to `C=C(C)C1CC=C(C)C(=O)C1` (stereo not drawn), the Potency entry in test [1], in test [3], in test [4], in test [5], in [6] and in [7] was “inactive” in each case. Besides, the Potency result in test [8], in test [10], in test [11], in test [12], in [13] and in test [14] was “inactive” in each case. Besides, the outcome in [2], in test [9], in [15] and in [16] was inactive.
Take `CCCCOCCOC(=O)COc1ccc(Cl)cc1Cl`: the Potency entry in test [1], in test [3], in [4], in test [5], in [6] and in [7] was “inactive” in each case. Also, the Potency entry in [8], in test [10], in test [11], in test [12], in test [13] and in test [14] was “inactive” each time. Moreover, the compound was classed as inactive in test [2], in [9], in [15], in test [16] and in test [17].
`Cn1c(=O)c2[nH]c(Br)nc2n(C)c1=O`: the Potency entry in test [1], in test [3], in test [4], in test [5], in test [6] and in [18] was “inactive” each time. The Potency result in test [10], in [11], in test [12], in test [13] and in test [14] was “inactive” each time. Further, the call in test [2], in [9], in test [15], in test [16] and in test [19] was inactive.
Consider `CC(CO)(CO)CO`, for which the Potency result in [1], in [3], in [4], in test [5], in test [6] and in test [18] was “inactive” in each case. The Potency result in test [7], in test [10], in test [12], in test [13] and in [14] was “inactive” each time. The result in test [2], in [9], in test [15], in [16] and in test [17] was inactive.
Take `COc1c2occc2c(OC)c2c(=O)cc(C)oc12`: the Potency result in [1], in [3], in test [4], in test [5], in test [6] and in test [18] was “inactive” throughout. In addition, the Potency entry in test [7], in test [12], in test [13] and in [14] was “inactive” each time. Also, the compound was called inactive in [2], in test [9], in test [15], in test [16] and in test [19]. Moreover, the Potency in [10] is 8.49 µM (active); in test [11], 9.52 µM (active).
As to `OC[C@H]1O[C@@H](O[C@@H]2[C@@H](CO)O[C@](O)(CO)[C@H]2O)[C@H](O)[C@@H](O)[C@H]1O`, the Potency entry in test [1], in test [3], in test [4], in test [5], in test [6] and in [7] was “inactive” each time. The Potency entry in test [8], in [10], in test [11], in test [12], in test [13] and in test [14] was “inactive” in each case. In [20], the Potency entry is “inactive”. In addition, the outcome in test [2], in test [9], in test [15], in [16], in test [17] and in test [19] was inactive.
For the compound `CCCCCC(C)O` (stereo not drawn), the Potency result in test [1], in [3], in test [4], in test [5], in [6] and in test [7] was “inactive” throughout. For the same compound, the Potency result in test [8], in [10], in test [11], in test [12], in test [13] and in test [14] was “inactive” in each case. The outcome in test [2], in test [9], in test [15] and in test [16] was inactive.
`CC1c2ccccc2CN1NC(=O)c1ccc(Cl)c(S(N)(=O)=O)c1` (stereo not drawn): the Potency result in test [1], in test [3], in [4], in test [5], in [6] and in test [18] was “inactive” in each case. In addition, the Potency entry in test [8], in test [10], in test [11], in [12], in [13] and in [14] was “inactive” throughout. The compound was called inactive in test [2], in test [9], in test [15], in test [16] and in test [17]. For the same compound, in test [19], the PLD induction was -1.83% [at 1.53 µM].
Regarding `CC1(C)Cc2cccc(N)c2O1`, the Potency result in [1], in [3], in test [4], in test [5], in test [6] and in [18] was “inactive” throughout. Moreover, the Potency result in test [7], in test [10], in test [11], in test [12], in [13] and in test [14] was “inactive” each time. For the same compound, the call in [2], in [9], in [15] and in [17] was inactive.
As for `ONc1ccccc1`, the Potency entry in test [1], in test [3], in test [4], in test [5], in test [6] and in [7] was “inactive” each time. In addition, the Potency result in test [8], in test [10], in test [11], in test [12], in test [13] and in test [14] was “inactive” throughout. Moreover, the outcome in test [2], in test [9], in [15], in test [16] and in [17] was inactive.
`CN(C)C(C)(C)CO`: the Potency result in test [1], in [3], in test [4], in test [5], in [6] and in test [18] was “inactive” in each case. Moreover, the Potency entry in test [8], in test [10], in [12], in test [13] and in test [14] was “inactive” in each case. Moreover, the outcome in test [2], in [9], in test [15], in [16] and in test [17] was inactive.
As for `CC(O)CC(C)O` (stereo not drawn), the Potency result in [1], in test [3], in [4], in test [5], in [6] and in test [18] was “inactive” each time. Also, the Potency entry in [8], in [10], in test [11], in test [13] and in [14] was “inactive” in each case. Moreover, the result in test [2], in test [9], in test [15] and in test [16] was inactive.
For the compound `O=C(O)[C@H](O)c1ccccc1`, the Potency result in [1], in [3], in test [4], in [5], in test [6] and in test [18] was “inactive” throughout. Besides, the Potency entry in test [8], in test [10], in test [11], in test [12], in test [13] and in test [14] was “inactive” each time. In addition, the call in test [2], in [9], in test [15], in test [16], in test [17] and in [19] was inactive.
As for `CC(C)C1OCCN1CCOC(=O)NCCCCCCNC(=O)OCCN1CCOC1C(C)C` (stereo not drawn), the Potency entry in test [1], in [3], in [4], in test [5], in test [6] and in [18] was “inactive” in each case. Moreover, the Potency entry in [10], in test [11], in [12], in [13], in [14] and in [20] was “inactive” each time. For the same compound, the outcome in test [2], in test [9], in test [15] and in [16] was inactive.
